# The panel holds about 83,000 compounds, 20% with a hit somewhere; the sample as a whole holds those more often.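 Each cell line was grown in a 96-well plate and treated with one concentration of compound for 48 hours. Values below 10 were considered active.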 Unmarked numbers belong to inactive results. Activity calls are given as the source filed them.
# Test system: U251 CNS
# Test: NCI-60 one-dose screen, 48 h (100 = growth as untreated, 0 = no growth, -100 = all killed)
# Details: 10 µM unless noted
row,SMILES,growth
1,Nc1nc(Nc2ccccc2)c2ncn(Cc3ccc4c(c3)OCO4)c2n1,49.5%
2,CC(=O)OC[C@]12CC[C@@H](C(=O)CBr)[C@@H]1[C@H]1CC[C@@H]3[C@@]4(C)CCCNC(C)(C)[C@@H]4CC[C@@]3(C)[C@]1(C)CC2,-88.6% [100 µM] (active)
3,C[C@@H]1C[C@H]2C(=O)O[C@@H](C)[C@H](NC(=O)[C@H](Cc3cc(F)cc(F)c3)NC(=O)Nc3ccc(Cl)cc3F)C(=O)N3C[C@H](O)C[C@H]3C(=O)N3CCN(C)C[C@H]3C(=O)N[C@@H](C)C(=O)N2C1,21.1%
4,COC(=O)C(=Cc1ccccc1[N+](=O)[O-])C(=O)OC,23.7%
5,CC1Cc2c(Cl)ncnc2N(C)c2ccc(Cl)cc21 (stereo unspecified),18.8%
6,CC1(C(=O)O)CCC(N)(C(=O)O)C1(C)C (stereo unspecified),105%

# From PubChem BioAssay (NCI)
